Here are results for seven compounds from PubChem BioAssay.

Each structure is given as a SMILES string. Records with an inconclusive call do not appear. Active and inactive are the calls of the source.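 Rule for the calls, unless noted: active = normalized viability below 100% at a tested concentration; inactive = the rest.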

Assay [1] in a line: growth inhibition of DIPG glioma cells, dose response, cell-based, JHH-DIPG-1, MIPE4.0, CellTiter-Glo, qHTS (AID 1347062; cut-off not given, nearly all actives have AC50 up to about 27 µM). The conditions noted are these: JHH-DIPG-1 viability, CellTiter-Glo ATP luminescence.
Assay [2] is described as follows: viability loss in pontine glioma line – cell-based, SU-DIPG-XXV, MIPE5.0, CellTiter-Glo, qHTS, dose response (AID 1347065; cut-off not given, nearly all actives have AC50 up to about 26 µM;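 note: cells exposed to compound for 48 hours before ATP readout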). The conditions noted are these: CellTiter-Glo ATP luminescence.
The nature of assay [3]: JHH-DIPG-1 glioma cell viability, MIPE5.0 library, CellTiter-Glo luminescence, qHTS (AID 1347067; cut-off not given, nearly all actives have AC50 up to about 26 µM;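 note: cells exposed to compound for 48 hours before readout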). The conditions noted are these: JHH-DIPG-1 glioma viability, CellTiter-Glo ATP luminescence.
The nature of assay [4]: SU-DIPG-XXV glioma cell viability, MIPE5.0 library, qHTS (AID 1347068; cut-off not given, nearly all actives have IC50 up to about 30 µM).
The nature of assay [5]: sensitizers of A549 cells to miR-34 induction, primary screen, imaging, A549 dox-inducible miR-34, nuclei and caspase counts (AID 1347080;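 active = compounds whose cell count with miR-34 switched on is under 0.7 times the count with it off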). The following applies: A549 miR-34 inducible, Hoechst nuclei count, 48 h.
Assay [6] can be described thus: survival rescue of mitochondrial mutant cells in low glucose, primary screen, MELAS cybrids, Rieske KO mouse fibroblasts, CellTiter-Glo (AID 1508586;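 active = mean z-score across replicates of 1.96 or higher in either the MELAS or the Rieske mutant cell line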;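 note: z relative to plate mean and SD of compound and empty wells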).
Assay [7] can be described thus: growth inhibition of DIPG glioma cells, dose response, cell-based, SU-DIPG-IV, MIPE4.0, CellTiter-Glo, qHTS (AID 1347063; cut-off not given, nearly all actives have AC50 up to about 30 µM;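 note: compound exposure lasted 48 hours before the viability readout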). The conditions noted are these: SU-DIPG-IV viability, CellTiter-Glo ATP luminescence.
Assay [8] in a line: SU-DIPG-VI glioma cell viability, MIPE4.0 library, CellTiter-Glo luminescence, qHTS (AID 1347066; cut-off not given, nearly all actives have AC50 up to about 30 µM;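 note: cells exposed to compound for 48 hours before readout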). The conditions noted are these: CellTiter-Glo ATP luminescence.
Assay [9] can be described thus: growth inhibition of DIPG glioma cells, dose response, cell-based, SU-DIPG-XIII, MIPE5.0, CellTiter-Glo, qHTS (AID 1347064; cut-off not given, nearly all actives have AC50 up to about 23 µM;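 for AC50: cells exposed to compound for 48 hours before the viability read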). The conditions noted are these: SU-DIPG-XIII viability, CellTiter-Glo ATP luminescence.
A short description of assay [10]: modifiers of HSF1 nuclear foci, imaging, Selleck Cancer Library (AID 1347162; in the data active = plate-normalised HSF1 focus index below about 0.46). The following applies: human cells, at 10 µM; SSMD: measured here: HSF1 foci SSMD mean; cell count: measured here: cell number; plate-normalised HSF1 focus index: stronger effect = lower value.
Assay [11] can be described thus: ovarian cancer cell viability with rucaparib, profiling panel, oncology-focused library, rucaparib conditional (AID 1508598). The following applies: patient-derived ovarian cancer cells, CellTiter-Glo viability, 144 h, stronger effect = lower value.
Where [12] appears, read: stronger effect = lower value, cell number ratio, induced over uninduced.
Where [13] appears, read: measured here: relative caspase fold change +Dox/-Dox.
[14] abbreviates: measured here: total cells with miR-34 induction, stronger effect = lower value.
Setting [15] is: measured here: total cells without miR-34 induction.
Setting [16] is: MELAS cybrid survival, CellTiter-Glo 48 h, stronger effect = higher value.
[17] abbreviates: Rieske KO mouse fibroblast survival, CellTiter-Glo 72 h.

On to `CC(C)(C)c1nc(-c2cccc(NS(=O)(=O)c3c(F)cccc3F)c2F)c(-c2ccnc(N)n2)s1`, for which the call in [1], in assay [2], in assay [3] and in [4] was inactive. For the same compound, the fold change was 1 (inactive) in [5] (setting [12]) and 0.762 in [5] (setting [13]). Also, the cell count in assay [5] (setting [14]) and in [5] (setting [15]) was 8520 in each case. Further, the z-score in assay [6] (setting [16]) is -0.255 (inactive); in assay [6] (setting [17]), 0.678.
Regarding `CC/C=C\C[C@H]1C(=O)CC[C@@H]1CC(=O)OC`, the result in assay [1], in assay [7] and in assay [8] was inactive.
`CCCn1c(=O)c2[nH]c(-c3cnn(Cc4cccc(C(F)(F)F)c4)c3)nc2n(CC)c1=O`: the compound was classed as inactive in assay [1], in [8] and in assay [4]. The AC50 in [2] was 13.2 µM (active).
As to `CN(C)C(=O)[C@H](O)[C@H](Cc1ccccc1)NC(=O)c1cc2cc(Cl)ccc2[nH]1`, the AC50 in assay [7] is 4.18 µM (active). For the same compound, the result in [9], in [2], in [3] and in [4] was inactive. Also, the results for the fold change in assay [5] (setting [12]) and in [5] (setting [13]) were 0.925 (inactive) and 1.42, respectively. In addition, the figures for the cell count in [5] (setting [14]) and in assay [5] (setting [15]) were 8280 and 8950, respectively.
`COCCCc1sc(-c2ccccc2)nc1C(=O)Nc1ccccc1-c1nc2cc(CN3CCCC3)cnc2s1`: the AC50 in assay [9] is 9.1 µM (active); in assay [2] it was 12.9 µM (active).
For `C[C@]1(CO)CN(c2cc(C(=O)Nc3ccc4c(c3)-c3c(c(C(N)=O)nn3-c3ccc(F)cc3)CC4)c(Cl)cn2)C[C@@]1(C)CO`, the AC50 in [7] was 2.09 µM (active).
As to `Cc1nc(N)sc1-c1ccnc(Nc2ccc(N3CCOCC3)cc2)n1`, the AC50 in assay [7] was 20.9 µM (active); in [9], 5.9 µM (active); in [2] it was 2.63 µM (active); in assay [3] it was 14.8 µM (active). For the same compound, the fold change is 0.855 (inactive) in assay [5] (setting [12]) and 1.29 in assay [5] (setting [13]). For the same compound, the values for the cell count in assay [5] (setting [14]), in assay [5] (setting [15]) and in assay [10] were 1260, 1470 and 7110, respectively. Also, the SSMD in assay [10] was 3.31. In addition, the plate-normalised HSF1 focus index in assay [10] is 1.12 (inactive). The z-score in [6] (setting [16]) is 1.86 (inactive); in assay [6] (setting [17]), -0.218. Moreover, the viability in assay [11] (at 0.000305 µM, OCI-C5x cells, with rucaparib 10 µM, 100% = cells with rucaparib alone) is 109% (inactive); in assay [11] (at 0.000305 µM, OCI-C5x cells, without rucaparib) it was 111% (inactive); in assay [11] (at 0.000305 µM, OCI-P5x cells, with rucaparib 20 µM, 100% = cells with rucaparib alone), 125% (inactive); in assay [11] (at 0.000305 µM, OCI-P5x cells, without rucaparib), 120% (inactive); in [11] (at 0.00122 µM, OCI-C5x cells, with rucaparib 10 µM, 100% = cells with rucaparib alone), 110% (inactive); in assay [11] (at 0.00122 µM, OCI-C5x cells, without rucaparib) it was 112% (inactive). Also, the viability was 115% (inactive) in assay [11] (at 0.00122 µM, OCI-P5x cells, with rucaparib 20 µM, 100% = cells with rucaparib alone); 120% (inactive) in [11] (at 0.00122 µM, OCI-P5x cells, without rucaparib); 104% (inactive) in [11] (at 0.00488 µM, OCI-C5x cells, with rucaparib 10 µM, 100% = cells with rucaparib alone); 112% (inactive) in assay [11] (at 0.00488 µM, OCI-C5x cells, without rucaparib); 117% (inactive) in assay [11] (at 0.00488 µM, OCI-P5x cells, with rucaparib 20 µM, 100% = cells with rucaparib alone); 124% (inactive) in [11] (at 0.00488 µM, OCI-P5x cells, without rucaparib). In addition, the viability was 104% (inactive) in [11] (at 0.0195 µM, OCI-C5x cells, with rucaparib 10 µM, 100% = cells with rucaparib alone); 95.4% (active) in assay [11] (at 0.0195 µM, OCI-C5x cells, without rucaparib); 116% (inactive) in [11] (at 0.0195 µM, OCI-P5x cells, with rucaparib 20 µM, 100% = cells with rucaparib alone); 113% (inactive) in assay [11] (at 0.0195 µM, OCI-P5x cells, without rucaparib); 109% (inactive) in assay [11] (at 0.0781 µM, OCI-C5x cells, with rucaparib 10 µM, 100% = cells with rucaparib alone); 108% (inactive) in assay [11] (at 0.0781 µM, OCI-C5x cells, without rucaparib). The viability in [11] (at 0.0781 µM, OCI-P5x cells, with rucaparib 20 µM, 100% = cells with rucaparib alone) is 115% (inactive); in [11] (at 0.0781 µM, OCI-P5x cells, without rucaparib), 115% (inactive); in assay [11] (at 0.313 µM, OCI-C5x cells, with rucaparib 10 µM, 100% = cells with rucaparib alone) it was 109% (inactive); in [11] (at 0.313 µM, OCI-C5x cells, without rucaparib), 110% (inactive); in assay [11] (at 0.313 µM, OCI-P5x cells, with rucaparib 20 µM, 100% = cells with rucaparib alone), 116% (inactive); in [11] (at 0.313 µM, OCI-P5x cells, without rucaparib), 113% (inactive). The viability in assay [11] (at 1.25 µM, OCI-C5x cells, with rucaparib 10 µM, 100% = cells with rucaparib alone) is 101% (inactive); in assay [11] (at 1.25 µM, OCI-C5x cells, without rucaparib) it was 113% (inactive); in assay [11] (at 1.25 µM, OCI-P5x cells, with rucaparib 20 µM, 100% = cells with rucaparib alone) it was 113% (inactive); in [11] (at 1.25 µM, OCI-P5x cells, without rucaparib), 111% (inactive); in assay [11] (at 5 µM, OCI-C5x cells, with rucaparib 10 µM, 100% = cells with rucaparib alone), 107% (inactive); in assay [11] (at 5 µM, OCI-C5x cells, without rucaparib) it was 108% (inactive). The viability in assay [11] (at 5 µM, OCI-P5x cells, with rucaparib 20 µM, 100% = cells with rucaparib alone) is 97% (active); in [11] (at 5 µM, OCI-P5x cells, without rucaparib), 102% (inactive).
